Records with an inconclusive call do not appear. Entries that show only a call come without a potency. Activity calls are given as the source filed them. The call rests on the fitted dose curve; in most records, active means well fitted inhibition curve with a large enough effect; inconclusive means small, poorly fitted or top-dose-only effect; inactive means no such curve, though single readings can be large or run the other way.

Chain of Cytochrome P450 3A7 (Homo sapiens) (P24462 whole entry, looked up): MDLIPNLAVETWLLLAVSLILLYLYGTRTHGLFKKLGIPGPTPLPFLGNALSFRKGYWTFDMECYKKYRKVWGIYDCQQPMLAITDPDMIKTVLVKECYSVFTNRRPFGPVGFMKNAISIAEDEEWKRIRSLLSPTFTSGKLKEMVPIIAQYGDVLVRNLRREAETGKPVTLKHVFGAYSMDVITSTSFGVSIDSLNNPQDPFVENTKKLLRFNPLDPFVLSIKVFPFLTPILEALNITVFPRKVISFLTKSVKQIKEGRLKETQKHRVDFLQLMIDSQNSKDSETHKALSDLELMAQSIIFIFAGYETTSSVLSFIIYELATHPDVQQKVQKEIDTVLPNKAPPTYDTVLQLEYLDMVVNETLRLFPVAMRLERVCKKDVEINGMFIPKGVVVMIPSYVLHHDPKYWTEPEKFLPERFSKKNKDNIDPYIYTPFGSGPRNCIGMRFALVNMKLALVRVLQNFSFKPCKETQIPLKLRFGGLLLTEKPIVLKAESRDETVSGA

For this test, the target named is Cytochrome P450 3A7 (Homo sapiens) (UniProt P24462). The test can be described thus: Cytochrome P450 family 3 subfamily A member 7 (CYP3A7) small molecule antagonists: luciferase biochemical qHTS assay (AID 1963596). Further: nearly all actives have a fitted effect of over 40% in size. The note with it: P450-Glo CYP3A7 enzyme luminescence, 1 h; series mostly up to 57.4 µM. The method, boiled down:
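In this luminescent screen, enzyme and proluciferin substrate meet test compound for 10 min before NADPH regeneration solution drives a 1 h room-temperature reaction; detection reagent halts turnover and luminescence is read 20 min later.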
A general note: In qHTS, concentration-response curves come from the screen itself.
For `O=C(O)/C=C\C(=O)O`, the Potency entry was “inactive”.

On to `CCOc1ccc(NC(=O)CC(C)O)cc1` (stereo not given), for which the Potency result was “inactive”.

Take `CCS(=O)(=O)c1ccc(OC)c(C(=O)OC)c1`: the Potency result was “inactive”.

As for `C#CC(C)(CC)OC(=O)c1ccccc1C(=O)O` (stereo not given), the Potency entry was “inactive”.

Turning to `CCCNC(=O)NS(=O)(=O)c1ccc(Cl)cc1`, the Potency entry was “inactive”.

As to `CN1Cc2cc(C(=O)N3CCC(C4CCNCC4)CC3)ccc2NC(CC(=O)O)C1=O` (stereo not given), the Potency result was “inactive”.

On to `CCOC(=O)OC(C)OC1=C(C(=O)Nc2ccccn2)N(C)S(=O)(=O)c2ccccc21` (stereo not given), for which the Potency result is “inactive”.

Consider `O=C(Oc1ccccc1C(=O)O)c1ccccc1O`, for which the Potency entry is “inactive”.

Take `Nc1c2c(nc3ccccc13)CCCC2O` (stereo not given): the Potency entry is “inactive”.

As to `OCC(O)CN1CCN(c2ccccc2)CC1` (stereo not given), the Potency entry was “inactive”.

Consider `[O-][n+]1cccc(CO)c1`, for which the Potency result is “inactive”.

For the molecule `CC(C)(C)NCC(O)COc1cccc2c1C[C@H](O)[C@H](O)C2` (stereo not given in full), the Potency result was “inactive”.

Consider `O=c1[nH]c(=O)n([C@H]2CCCO2)cc1F`, for which the Potency entry was “inactive”.

On to `C[C@@]12C(=O)OC(=O)[C@]1(C)C1CCC2O1`, for which the Potency result is “inactive”.

Regarding `CC[C@H]1CN2CCc3cc(OC)c(OC)cc3[C@@H]2C[C@@H]1C[C@H]1NCCc2cc(OC)c(OC)cc21`, the Potency entry is “inactive”.

Consider `COc1ccc2c(c1)c1c3n2CCN(C)C3=NCC1`, for which the Potency entry is “inactive”.

Turning to `CN1CCN(CC(=O)N2c3ccccc3C(=O)Nc3cccnc32)CC1`, the activity change, negative = inhibition is 12.3% [at 4.83 µM] (inactive).

In the case of `CNCc1ccc(C)c(NC(=O)c2ccc(Nc3nc(-c4ccccc4)c4ccccc4n3)cc2)c1`, the Potency entry is “inactive”.

As for `O=C(NCCN1CCOCC1)c1ccc(Cl)cc1`, the Potency entry was “inactive”.

`O=C(O)[C@H](O)[C@@H](O)[C@H](O[C@@H]1O[C@H](CO)[C@H](O)[C@H](O)[C@H]1O)[C@H](O)CO`: the Potency entry is “inactive”.

Values taken from PubChem BioAssay (NCATS).
